Active and inactive are the calls of the source.

Assay [1] deals with Human papillomavirus type 1a protein E7 (residues 44-93). Nature of the assay: HPV1a E7 fragment binders on microarrays, primary screen, biochemical, small-molecule microarray, residues 44-93, 635 nm fluorescence (AID 1108).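 Also: E7 fragment applied at 1 µg/mL in TBST for 1 h at 4 C; score combines spot fluorescence with its signal to noise ratio.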 The conditions noted are these: small-molecule microarray binding, fluorescence 635 nm; higher = more signal.
Assay [2] can be described thus: modulators of HCV replicon luciferase signal, primary screen, HCV replication inhibitor project, Huh7 cells, luciferase reporter (AID 1109).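 Also: huh7 hepatoma cells harbouring a luciferase neomycin HCV replicon reporter; luciferase luminescence as measure of HCV replicon replication; test concentration not given here.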 The note with it: 48 h, higher = more signal. In general terms: Replicon systems follow genome replication, usually without infectious particles.
For assay [3], the target named is Left-right determination factor 2 (Homo sapiens) (UniProt O00292). Nature of the assay: LEFTY2 binders on small-molecule microarrays, primary screen, biochemical, small-molecule microarray, 635 nm fluorescence scan (AID 1110). The note with it: LEFTY2 binding, higher = more signal.
Assay [4] addresses Calmodulin-1 (Homo sapiens) (UniProt P0DP23). Nature of the assay: CALM1 binders on microarrays, EGTA buffer, profiling panel, biochemical, small-molecule microarray, Cy5-labelled CALM1 (AID 1111).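 Also: labelled calmodulin applied in Tris saline Tween buffer holding calcium plus EGTA and DTT.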 The note with it: Cy5-CALM1 binding fluorescence, higher = more signal.
The target is the same in assay [5]. Nature of the assay: calcium-bound CALM1 binders on microarrays, profiling panel, artefact control for SMM control-protein annotation, biochemical, small-molecule microarray, Cy5-labelled CALM1, plus calcium (AID 1112).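 Also: score merges spot fluorescence with signal to noise from triplicate slides.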 The note with it: Cy5-CALM1 binding fluorescence, higher = more signal.
Assay [6] is described as follows: small-molecule microarray binders of probe aWnt5a, primary screen, biochemical, biotinylated probe, 635/667 nm fluorescence (AID 1113).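 Also: score merges 667 nm fluorescence intensity with signal-to-noise per printed feature.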 The note with it: higher = more signal.
Assay [7] is described as follows: small-molecule microarray binders of probe aShh, primary screen, biochemical, biotinylated probe, 635/667 nm fluorescence (AID 1114).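 Also: probe is biotin-labelled aShh protein from a stem cell growth factor screen; measures binding of labelled protein to compounds printed on the slide; score merges feature fluorescence at 667 nm with signal-to-noise.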 The note with it: higher = more signal.
Assay [8] in a line: small-molecule microarray binders of probe aNog, primary screen, biochemical, biotinylated probe, 635/667 nm fluorescence (AID 1115).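 Also: probe is biotinylated aNog protein used at 0.15 µg/mL for 1 h at 4 C; z-score combines 667 nm fluorescence of each spot with its signal to noise.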 The conditions noted are these: higher = more signal.
For assay [9], the target named is Torsin-1A-interacting protein 1 (Homo sapiens) (UniProt Q5JTV8). Nature of the assay: LAP1 binders from COS7 cell lysate, primary screen, small-molecule microarray, 635/667 nm fluorescence (AID 1116). The conditions noted are these: COS7-hLAP1 lysate binding, 635 nm fluorescence, higher = more signal.
The target of assay [10] is Alpha-bungarotoxin (Bungarus multicinctus) (UniProt P60615). Kind of assay: alpha-bungarotoxin binders on microarray, profiling panel, artefact control for SMM control protein annotation, biochemical, small-molecule microarray, Alexa647 label, 635/667 nm fluorescence (AID 1117). The note with it: alpha-BTX-A647 binding fluorescence, higher = more signal.
Assay [11] concerns the target Albumin (Bos taurus) (UniProt P02769). Kind of assay: bovine serum albumin binders on microarray, profiling panel, artefact control for SMM control protein annotation, biochemical, small-molecule microarray, Alexa647 label, 635/667 nm fluorescence (AID 1118).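 Also: score merges 667 nm emission intensity and signal-to-noise per printed compound spot.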 The conditions noted are these: BSA-A647 binding, fluorescence 635 nm, higher = more signal.
Assay [12] is described as follows: small-molecule microarray binders of probe aXIP, primary screen, biochemical, NeuroSMM set, 635/667 nm fluorescence (AID 1119).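 Also: probe is the protein aXip251-270 applied at 1 µg/mL to compound-printed slides; binding of probe to printed compounds measured as 667 nm fluorescence plus signal to noise.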 The note with it: higher = more signal, called active from +8 up or from −8 down.
Assay [13] is described as follows: small-molecule binders of probe aNOTCH3, primary screen, biochemical, small-molecule microarray, 635/667 nm fluorescence (AID 1120).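 Also: probe is a biotin-tagged antibody raised against NOTCH3 rather than NOTCH3 protein; score merges spot fluorescence near 667 nm with spot signal to noise.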 The note with it: higher = more signal.
The nature of assay [14]: small-molecule binders of probe aNOTCH2, primary screen, biochemical, small-molecule microarray, 635/667 nm fluorescence (AID 1121).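 Also: score merges feature fluorescence read at 667 nm with its signal to noise.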 The note with it: higher = more signal.
Assay [15] has as its target Carbonic anhydrase 2 (Homo sapiens) (UniProt P00918). Kind of assay: CAII small-molecule binders, profiling panel, biochemical, small-molecule microarray, Alexa647-labelled CAII (AID 1122). The note with it: CAII-A647 binding fluorescence, higher = more signal.
The nature of assay [16]: COS7 lysate on small-molecule microarray, probe aHis, 635 nm (AID 1123).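 Also: z-score combines 667nm fluorescence intensity with signal-to-noise per printed compound spot.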 The note with it: COS7 cell lysate, fluorescence, higher = more signal.
The nature of assay [17]: compound binding in COS7 lysate, probe aLAP1, primary screen, cell lysate, small-molecule microarray (AID 1124).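 Also: lysate comes from COS7 cells expressing LAP1 and is applied at 0.3 µg/mL; score merges spot fluorescence near 667 nm with signal-to-noise over triplicate slides.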 The conditions noted are these: probe aLAP1, fluorescence, higher = more signal.
Assay [18] concerns Sam68 (KHDRBS1). Nature of the assay: Sam68 small-molecule binders, primary screen, biochemical, small-molecule microarray, 635 nm fluorescence (AID 1125).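 Also: score merges 667 nm channel intensity with signal to noise over triplicate slides.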 The note with it: small-molecule microarray binding, higher = more signal.
Assay [19] relates to Chordin-like protein 2 (CHRDL2). Kind of assay: CHRDL2 small-molecule binders, primary screen, biochemical, small-molecule microarray, 635 nm fluorescence (AID 1126).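 Also: printed compound slides probed with Chrdl2 protein at 4 µg/mL for 1 h at 4 C; score merges 667 nm emission intensity with signal to noise over three replicate slides.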 The conditions noted are these: small-molecule microarray binding, fluorescence 635 nm; higher = more signal.
Assay [20] deals with Concanavalin-A (Canavalia ensiformis) (UniProt P02866). Kind of assay: ConA small-molecule binders, primary screen, artefact control for SMM control protein annotation, biochemical, small-molecule microarray, Alexa647 label, 635 nm (AID 1127).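 Also: z combines 667 nm emission intensity with signal-to-noise across three replicate slides.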 The conditions noted are these: ConA-A647 binding fluorescence, higher = more signal.
Chain of Concanavalin-A (Canavalia ensiformis) (P02866 whole entry, looked up): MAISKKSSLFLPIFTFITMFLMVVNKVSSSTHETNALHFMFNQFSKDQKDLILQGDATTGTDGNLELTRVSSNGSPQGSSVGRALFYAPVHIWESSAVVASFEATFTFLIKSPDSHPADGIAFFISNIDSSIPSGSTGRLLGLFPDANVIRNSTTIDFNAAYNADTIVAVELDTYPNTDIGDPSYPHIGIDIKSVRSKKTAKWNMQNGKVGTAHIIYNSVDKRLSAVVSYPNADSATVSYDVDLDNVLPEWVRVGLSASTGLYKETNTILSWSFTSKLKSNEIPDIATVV

Chain of Alpha-bungarotoxin (Bungarus multicinctus) (P60615 whole entry, looked up): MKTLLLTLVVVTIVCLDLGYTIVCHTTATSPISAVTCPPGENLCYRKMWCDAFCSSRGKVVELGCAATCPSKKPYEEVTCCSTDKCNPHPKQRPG
Chain of Albumin (Bos taurus) (P02769 whole entry, looked up): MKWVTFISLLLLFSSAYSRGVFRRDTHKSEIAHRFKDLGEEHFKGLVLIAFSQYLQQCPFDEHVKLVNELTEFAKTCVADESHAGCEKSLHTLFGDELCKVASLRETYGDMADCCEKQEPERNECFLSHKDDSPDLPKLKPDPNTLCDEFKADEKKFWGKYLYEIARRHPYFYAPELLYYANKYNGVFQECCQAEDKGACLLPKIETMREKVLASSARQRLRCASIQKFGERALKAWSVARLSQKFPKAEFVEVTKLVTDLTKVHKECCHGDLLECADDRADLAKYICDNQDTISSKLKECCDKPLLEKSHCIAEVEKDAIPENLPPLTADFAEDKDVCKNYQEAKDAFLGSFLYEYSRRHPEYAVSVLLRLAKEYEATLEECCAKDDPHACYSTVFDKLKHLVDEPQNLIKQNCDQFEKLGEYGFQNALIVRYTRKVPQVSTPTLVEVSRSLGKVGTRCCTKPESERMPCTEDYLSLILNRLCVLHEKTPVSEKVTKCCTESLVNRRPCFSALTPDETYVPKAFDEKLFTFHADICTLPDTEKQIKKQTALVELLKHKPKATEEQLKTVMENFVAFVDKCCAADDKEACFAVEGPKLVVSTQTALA
Chain of Torsin-1A-interacting protein 1 (Homo sapiens) (Q5JTV8 whole entry, looked up): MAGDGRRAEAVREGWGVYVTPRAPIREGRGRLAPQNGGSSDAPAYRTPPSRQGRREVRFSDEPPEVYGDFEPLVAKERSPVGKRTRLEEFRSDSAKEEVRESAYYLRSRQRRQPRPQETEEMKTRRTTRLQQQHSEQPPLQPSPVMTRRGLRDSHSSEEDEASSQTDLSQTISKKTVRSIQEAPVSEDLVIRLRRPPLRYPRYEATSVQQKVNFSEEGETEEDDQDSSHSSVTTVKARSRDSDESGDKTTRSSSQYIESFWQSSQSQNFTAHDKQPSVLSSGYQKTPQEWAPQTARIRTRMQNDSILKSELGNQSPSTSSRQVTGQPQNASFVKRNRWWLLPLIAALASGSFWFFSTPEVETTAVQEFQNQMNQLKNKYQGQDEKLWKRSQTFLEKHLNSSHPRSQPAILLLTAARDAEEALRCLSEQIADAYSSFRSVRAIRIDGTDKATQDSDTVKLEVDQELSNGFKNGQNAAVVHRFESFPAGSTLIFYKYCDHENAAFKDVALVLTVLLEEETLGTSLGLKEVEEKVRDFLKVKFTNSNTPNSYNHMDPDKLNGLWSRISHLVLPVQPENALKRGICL
Chain of Left-right determination factor 2 (Homo sapiens) (O00292 whole entry, looked up): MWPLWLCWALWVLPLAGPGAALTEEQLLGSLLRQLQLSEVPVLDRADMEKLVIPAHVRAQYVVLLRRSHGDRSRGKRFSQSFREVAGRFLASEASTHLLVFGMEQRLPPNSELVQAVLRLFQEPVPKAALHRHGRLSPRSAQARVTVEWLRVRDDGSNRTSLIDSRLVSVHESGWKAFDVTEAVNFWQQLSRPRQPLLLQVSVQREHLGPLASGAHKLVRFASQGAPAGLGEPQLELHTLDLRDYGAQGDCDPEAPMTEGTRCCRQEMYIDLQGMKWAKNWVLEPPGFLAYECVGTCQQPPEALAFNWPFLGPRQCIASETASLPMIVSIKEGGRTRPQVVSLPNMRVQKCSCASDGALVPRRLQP

As to `CN(C)CCCC[C@@H]1NC(=O)[C@H]2C[C@@H](C(=O)NCCCCCCNC(=O)CS)[C@@H](c3ccc(O)cc3)N2C1=O`, the composite z-score in [1] is 1.3; in assay [3], -0.603; in assay [4], -0.445; in assay [5], -0.107; in assay [6], -0.221; in assay [7] it was 0.194. In addition, the composite z-score in assay [8] is -0.541; in assay [9], 2.53; in assay [10], -0.945; in assay [11], 0.468; in [13], -0.159; in [14] it was -0.14. Further, the composite z-score in assay [15] is 0.802; in [16], 2.66; in assay [17], 0.957; in assay [18], 0.457; in [19] it was -0.0412; in assay [20], -0.263. Further, the z-score in [2] was 0.344. Moreover, the composite Z-score in assay [12] was -0.131 (inactive).
In the case of `CCOC(=O)C[C@H]1[C@H](OC(=O)c2cc3ccccc3oc2=O)[C@@H](NC(=O)c2ccc3ccccc3n2)c2cc(OCCCO)ccc2N1C(=O)c1ccc2ccccc2n1`, the composite z-score in assay [1] was 0.412; in [3], 1.09; in assay [4], -0.145; in [5] it was -0.36; in assay [6], 0.172; in [7], 0.01. In addition, the composite z-score was -0.158 in [8]; 0.816 in assay [9]; 0.214 in assay [10]; -0.407 in [11]; 0.255 in [13]; -0.0294 in assay [14]. Moreover, the composite z-score in assay [15] came to 0.312; in assay [16], 0.32; in [17], 0.129; in [18], 0.539; in assay [19], 0.572; in assay [20], 0.862. In assay [2], this compound returned a z-score of -2.04. In addition, the composite Z-score in assay [12] was 0.581 (inactive).
Consider `COC(=O)[C@]1(Cc2ccccc2CN=[N+]=[N-])N=C(c2ccc(OCCCO)cc2)O[C@@H]1c1ccccc1`, for which the composite z-score in assay [1] was -1.61; in assay [3] it was -1.63; in assay [4], -0.103; in assay [5] it was 0.128; in [6] it was -0.228; in assay [7] it was -0.0793. The composite z-score in assay [8] is -0.361; in assay [9], -1.18; in assay [10], 1.13; in assay [11], -0.312; in assay [13], -0.122; in assay [14], -0.0194. Moreover, the composite z-score in [15] was 0.563; in assay [16], 0.243; in assay [17] it was -0.779; in assay [18], -0.776; in assay [19], -0.928; in assay [20], 0.694. This compound returned a z-score in assay [2] of -3.19. Moreover, the composite Z-score in assay [12] is 0.667 (inactive).
Take `OCCCC1=CC(c2cccs2)N(Cc2cccc(OC(F)(F)F)c2)CC1` (stereo not given): the composite z-score in assay [1] is -0.571; in assay [3], -0.0424; in assay [4] it was -0.957; in assay [5] it was 0.639; in [6] it was -0.13; in assay [7] it was -0.221. Moreover, the composite z-score in assay [8] was 1.41; in assay [9], -0.0673; in assay [10], -0.0302; in [11], 0.659; in assay [13], -0.147; in [14], 0.072. The composite z-score in assay [15] was 0.389; in [16], 0.0426; in [17], 0.144; in [18], -0.184; in [19], -0.258; in assay [20] it was -0.659. The compound further displayed a z-score in assay [2] of -2.1. For the same compound, the composite Z-score in assay [12] is -0.0774 (inactive).
Take `Cc1ccc(S[C@]2(C(=O)O)CC(=O)N(Cc3ccccc3C(F)(F)F)[C@@H]2c2ccc(CO)cc2)cc1`: the composite z-score is 0.973 in assay [1]; -0.587 in [3]; -0.317 in assay [4]; 0.228 in assay [5]; -0.176 in [6]; -0.138 in assay [7]. Further, the composite z-score in [8] was -0.321; in assay [9], 0.914; in assay [10], -0.115; in assay [11], -0.283; in assay [13], -0.128; in assay [14], -0.164. In addition, the composite z-score in assay [15] is 0.653; in [16], 1.79; in assay [17] it was -0.67; in [18], -0.298; in assay [19] it was -1.6; in [20], -0.373. Further, the z-score in [2] is 0.0788. Moreover, in assay [12], the composite Z-score is -0.612 (inactive).
Regarding `CN(C)CCCN1C(=O)[C@@]2(Cc3ccccc31)c1ccccc1C(=O)N(Cc1ccccc1)[C@H]2c1ccc(CO)cc1`, the composite z-score was 0.118 in assay [1]; -0.0359 in [3]; 0.505 in [4]; -0.258 in assay [5]; -0.252 in assay [6]; -0.289 in [7]. Moreover, the composite z-score in [8] was -0.288; in assay [9], -0.123; in assay [10] it was 0.648; in [11] it was -0.153; in assay [13], -0.109; in assay [14], -0.181. Besides, the composite z-score in [15] was -0.0077; in assay [16], -0.258; in [17], -0.485; in assay [18], 0.347; in assay [19], 0.757; in [20] it was 0.544. The compound also returned a z-score in assay [2] of -1.2. For the same compound, the composite Z-score in [12] is 0.634 (inactive).

The values are drawn from PubChem BioAssay.
